Source: PubChem BioAssay
CendR NRP1 mod = NRP-1/CendR interaction modulation | O14786 | FAM-RPARPAR peptide binding to NRP-1, fluorescence polarization | inhibition, % at 25 µM | hit rate 0.85% among 360,000;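 active = inhibition or corrected inhibition above about 18%, plus a signal ratio from 0.5 to 1.5, limit read from the data, passing the limit was not always enough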
proKLK7 act = proKLK7 (human) activation, primary screen | P49862 | hit rate 0.9% among 370,000 | activation, % at 7 µM | purified proKLK7, EDANS-DABCYL substrate fluorescence; 100% is mature enzyme control, 0% vehicle | AID 652039;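 active = activation above the mean of all tested compounds plus 3 SD, computed per campaign excluding outliers beyond control limits, cut at about 13% in these data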
Target sequence (P49862 whole entry, looked up): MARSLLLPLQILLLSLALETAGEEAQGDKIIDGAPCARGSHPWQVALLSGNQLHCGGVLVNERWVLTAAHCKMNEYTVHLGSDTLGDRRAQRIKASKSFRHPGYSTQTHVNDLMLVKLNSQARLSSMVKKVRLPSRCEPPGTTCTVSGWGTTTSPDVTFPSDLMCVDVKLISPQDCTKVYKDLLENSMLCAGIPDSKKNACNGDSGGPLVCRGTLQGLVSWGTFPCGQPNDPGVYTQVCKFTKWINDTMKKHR
ADAM17 inh = ADAM17 inhibition, QFRET primary screen. P78536. recombinant ADAM17, EDANS/DABCYL FRET peptide cleavage. inhibition, % at 6.95 µM. hit rate 0.83% among 370,000. AID 720648;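 active = inhibition above the mean of compounds lying between control limits plus 3 SD, set per campaign, cut at about 8.5% in these data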;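 also: 0% = DMSO-only wells as the low control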
ADAM10 inh = inhibits human ADAM10; recombinant ADAM10, EDANS/DABCYL FRET peptide cleavage, 3 h; inhibition, % at 7 µM; hit rate 0.62% among 370,000;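 active = inhibition above a per-campaign cutoff equal to the mean of compounds falling between control-based bounds plus 3 SD, cut at about 20% in these data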;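 also: 0% = DMSO wells while the 100% control is not disclosed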
sPLA2-III inh = Inhibits HGIII-sPLA2 liposome hydrolysis, primary screen | inhibition, % at 12.2 µM | QFRET BODIPY PC-A2 liposome hydrolysis, fluorescence | hit rate 0.56% among 370,000 | AID 743126 | Q9NZ20;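 active = inhibition above mean plus 3 SD of compounds lying within the high and low control bounds, cut at about 19% in these data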;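 also: 0% = median of test compound wells and 100% = no enzyme DMSO wells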
ADAM10 ctr = counter-screen for ADAM17 exosite inhibitors: inhibitors of human ADAM10; recombinant ADAM10, EDANS/DABCYL FRET peptide cleavage, 3 h; shares compounds with ADAM17 inh; inhibition, % at 6.95 µM; AID 743256; hit rate 47% among 2,900;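 active = mean inhibition over the triplicate runs exceeds the activity threshold set in the earlier primary screen, cut at about 20% in these data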;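 also: 0% = DMSO wells and 100% = marimastat wells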
ADAM17 confirm = human ADAM17 inhibition, confirmation; shares compounds with ADAM17 inh; recombinant ADAM17, EDANS/DABCYL QFRET peptide cleavage; inhibition, % at 6.95 µM; hit rate 65% among 2,900;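 active = mean inhibition across replicates above the hit cutoff set in the primary screen, cut at about 8.5% in these data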;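 also: 0% = DMSO wells and 100% = marimastat wells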
* marks the source's active call; other numbers are inactive results; i = inactive; nt = no result given. Compounds with a hit are over-represented: about 3.4% of the library has one in this group of screens.

SMILES	CendR NRP1 mod	proKLK7 act	ADAM17 inh	ADAM10 inh	sPLA2-III inh	ADAM10 ctr	ADAM17 confirm
COc1ccc2cc(-c3cccc4[nH]cc(C)c34)ccc2c1	nt	-1.6	-37.6	-78.3	-14.6	nt	nt
CN(Cc1ccccc1)C(=O)c1ccc(NC(=O)Cc2ccc(NC(=O)C3CCCN(C(=O)CCc4ccccc4)C3)cc2)cc1 (centres undefined)	-7.7	0.7	9.4*	11.0	-40.2	20.6*	11.3*
COc1ccc(C2=NS(=O)(=O)N(C)C(C(=O)Nc3ccc(C)cc3)=C2)cc1	3.7	0.4	8.9*	18.9	-9.5	19.3	13.5*
COc1ccc([C@H]2C[C@H](n3cc(COC(=O)c4ccccc4)nn3)[C@@H](O)CN2Cc2cccs2)cc1	-14.3	0.3	12.1*	10.8	8.2	31.6*	14.1*
CC(C)(Oc1ccc(Cl)cc1)C(=O)OCC(=O)Nc1ncc(Cl)cc1Cl	-20.3	0.7	9.9*	14.7	-6.1	-0.2	0.3
Cc1ccc(/C=C/C(=O)Nc2ccc(Oc3ccccc3)cc2)o1	-3.1	0.3	12.9*	17.6	2.3	13.7	11.2*
CCNC(=O)OCCN1C(=O)CCC12CCC(c1ccc(Cl)cc1)CC2 (centres undefined)	nt	0.2	-3.3	-2.4	10.4	nt	nt
C=CCNc1cccc(Br)c1	19.4	0.1	9.1*	4.4	8.5	3.6	2.4
CCN(CC)c1ccc(NC(=O)COC(=O)C2CCN(c3ccc(C(F)(F)F)cn3)CC2)cc1	-1.6	-0.1	0.8	-4.5	10.8	nt	nt
Cc1cccn2c(=O)c3cc(C#N)c(=NC(=O)c4ccncc4)n(CCCOC(C)C)c3nc12	3.0	-0.7	-313.6	i	10.6	nt	nt
OC(c1ccc(-c2ccccc2)cc1)c1ncc(-c2ccc(C(F)(F)F)cc2)[nH]1 (centres undefined)	8.7	0.0	9.1*	5.9	-11.5	22.9*	12.6*
CCCc1cc(-c2[nH]ncc2-c2ccc3c(c2)OCCCO3)c(O)cc1OC	nt	-0.2	10.1*	18.3	-26.7	27.7*	12.5*
O=C(Nc1ccc2c(c1)OCCO2)Nc1ccc2c(c1)OCO2	8.1	1.0	-0.7	-2.3	-5.5	nt	nt
Cc1ccc(S(=O)(=O)N(C)CC(O)Cn2c3ccccc3c3ccccc32)cc1 (centres undefined)	21.9	0.7	11.2*	16.2	-41.6	21.4*	11.3*
COC(=O)[C@]12C[C@H](CC(=O)N3CCCC3)C(=O)N(Cc3ccccc3)C1=C[C@H](C(C)(C)C)O[C@@H]2C	nt	0.4	-2.5	-3.0	-2.4	nt	nt
O=C(OCCOc1cccc(Cl)c1)c1cc(S(=O)(=O)N2CCOCC2)ccc1F	-2.0	0.3	10.3*	6.2	-11.6	11.6	6.5
NC(=NC(=O)/C=C/c1ccccc1Br)N(CC#Cc1ccccc1)CC#Cc1ccccc1	nt	nt	1.1	0.1	-4.7	nt	nt
O=S(=O)(Nc1ncccn1)c1ccc(NC(=S)Nc2ccccc2)cc1	6.4	0.3	0.8	-1.4	3.0	nt	nt
COc1ccc(N2CCN(C(=O)c3cc4c(s3)-c3ccccc3OC4)CC2)cc1	-3.0	4.4	-86.1	-310.1	-0.7	nt	nt
CC(=O)N1CCc2cc([N+](=O)[O-])ccc21	2.5	0.0	1.1	-6.0	2.7	nt	nt
O=S(=O)(c1cccs1)N1CCC(CO)(Cc2ccc(Cl)cc2)CC1	0.2	0.1	11.9*	16.9	-16.8	0.6	7.6
S=C(NCc1ccc(Cl)cc1)Nc1ccncc1	-0.6	0.4	8.9*	6.7	-16.5	8.2	13.2*
CCOC(=O)[C@@]12CCCC3=C1N(CCC3)C(=O)[C@H]2CC(=O)NCCCCc1ccccc1	nt	0.5	4.2	0.0	2.2	nt	nt
